High-throughput results from PubChem BioAssay.
An excerpt weighted towards active compounds, which were near 7.7% of everything screened.
HCMV antiviral: qHTS Assay for inhibitors of the human cytomegalovirus (HCMV); HFF cells, HCMV-luciferase reporter, 72 h; stronger effect = lower value; activity change, negative = inhibition, % at 57.5 µM; 4.5% of 410,000 active; AID 1259415, 2018; in the data active means activity change below about -60%; inconclusive means no clear call, values can overlap the other calls; inactive means above about -39%
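Inhibition of viral replication was scored as loss of reporter luminescence in HFFs infected with HCMV-luciferase (MOI 1 PFU/cell) for 72 h; compounds tested at 2 doses, normalized to buffer and Salinomycin controls.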
FMDV antiviral: High Throughput Screening for Foot and Mouth Disease Virus Antivirals; AID 1159524, 2015; 1.2% of 410,000 active; Potency, µM (top dose mostly 57.9 µM), most hits filed as inhibitors; FMDV antiviral cell-based qHTS; calls by dose curve; tested in HEK293T cells; further: read-out not given here; nearly all actives have a fitted effect of over 45% in size
Giardia FBPA inh: qHTS Assay for Inhibitors of Fructose-1,6-bisphosphate Aldolase from Giardia Lamblia; 0.71% of 290,000 active; A8B2U2; AID 2451, 2010; purified Giardia FBPA; Potency, µM (doses to about 59.6 µM), usual class: inhibitors; further: nearly all actives have a fitted effect of over 55% in size
Target sequence (A8B2U2 whole entry, looked up): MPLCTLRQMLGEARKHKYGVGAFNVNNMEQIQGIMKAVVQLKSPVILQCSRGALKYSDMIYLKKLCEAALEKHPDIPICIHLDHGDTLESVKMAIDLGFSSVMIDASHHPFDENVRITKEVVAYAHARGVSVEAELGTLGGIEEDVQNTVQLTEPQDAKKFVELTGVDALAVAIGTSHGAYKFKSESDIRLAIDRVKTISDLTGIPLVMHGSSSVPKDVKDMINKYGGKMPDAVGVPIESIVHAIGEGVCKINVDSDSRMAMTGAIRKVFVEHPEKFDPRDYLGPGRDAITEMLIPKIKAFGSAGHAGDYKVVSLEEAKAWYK
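Giardia FBPA (40 nM reagent) was preincubated 10 min at RT with compound (up to 57.5 uM final), then substrate plus GAPDH/TPI/NAD/arsenate coupling system with diaphorase/resazurin was added; resorufin fluorescence (525/598 nm) was read after 20 min.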
Sm TGR inh: qHTS Assay for the Inhibitors of Schistosoma Mansoni Peroxiredoxins; 3% of 360,000 active; Potency, µM (doses to about 114 µM), hits mostly inhibitors; purified TGR, DTNB reduction, TNB absorbance 405 nm; further: nearly all actives have a fitted effect of over 60% in size
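TGR 20 nM + NADPH 100 uM (dispensed conc.), cpd preinc 15 min RT; start with NADPH (500 uM addition) then DTNB (15 mM addition). Kinetic TNB absorbance, 405 nm filter. Four-parameter Hill fit across titration.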
RE007 growth inh: qHTS Assay for Inhibitors of the HIV-1 protein Vpr. AID 651644, 2012. 0.21% of 360,000 active. S. pombe RE007 Vpr strain, BacTiter-Glo ATP luminescence, 24 h. Potency, µM (series often up to 92.2 µM), usual class: inhibitors; active means well fitted falling curve with a large enough effect; inconclusive means small, poorly fitted or top-dose-only effect; inactive means no such curve, though single readings can be large or run the other way; further: nearly all actives have a fitted effect of over 50% in size
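Fission yeast strain RE007, carrying one chromosomally integrated HIV-1 vpr copy, was seeded at OD 0.01 in PMG+AL medium with 23 nL pinned compound. After 24 h at 30 °C and 99% humidity, viability was read by BacTiter-Glo luminescence.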
TbPYK inhibitor: qHTS of Trypanosoma Brucei Inhibitors; pyruvate kinase (Trypanosoma brucei), Q57TT1; AID 624173, 2012; TbPYK enzyme, Kinase-Glo Plus ATP luminescence, 45 min; 0.12% of 410,000 active; Potency, µM (series often up to 76.8 µM), hits mostly inhibitors; further: nearly all actives have a fitted effect of over 50% in size
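Quantitative HTS: titrated library compounds versus trypanosomal pyruvate kinase in TEA buffer (pH 7.2) containing KCl, MgCl2, BSA and Tween-20. Reactions were initiated with ADP, 130 uM final. Kinase-Glo Plus luminescence was read after 45 min at RT.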
Numbers stand for hits; - = inactive; ? = inconclusive; . = not tested or not shown; ! = not active in a repeat; [ ] = dose if it differs, or a comment. Unless noted, the call rests on the fitted dose curve; in most records, active means well fitted curve in the direction sought with a large enough effect; inconclusive means small, poorly fitted or top-dose-only effect, or another doubt; inactive means no such curve, though single readings can be large; an effect the other way counts as inactive or inconclusive.

SMILES | HCMV antiviral | FMDV antiviral | Giardia FBPA inh | Sm TGR inh | RE007 growth inh | TbPYK inhibitor
Cc1ccc(CNS(=O)(=O)c2cc3[nH]c(=O)c(=O)[nH]c3cc2C)cc1 | - | - | . | - | . | -
COc1cc(CNCCO)cc(Cl)c1OCc1ccccc1Cl | - | - | - | - | - | -
Cc1nc2c(sc3nc4c(cc32)COC(C)(C)C4)c(=O)n1CC(=O)NCc1ccco1 | - | - | - | 39.8µM | - | -
CCOC(=O)C1=CCN(S(=O)(=O)c2ccc([N+](=O)[O-])cc2)C1c1ccc(C)cc1 (stereo not given) | - | . | . | . | . | .
Cc1cccc(-c2nc(CS(=O)CC(=O)NC3CCCC(C)C3C)c(C)o2)c1 (stereo not given) | - | - | - | 5µM | - | -
CC(C)(C)NC(=O)Cn1cc(S(=O)(=O)Cc2ccccc2Cl)c2ccccc21 | - | - | . | - | . | -[15.4 µM]
Cc1cccc(C(=O)Nc2cc(-c3ccccc3F)nn2-c2ccccc2)c1 | - | - | . | - | . | -
CCCCNc1c(-c2ccc(OC)c(SC(C)CC)c2)nc2ccc(Cl)cn12 (stereo not given) | - | - | . | . | - | -
Cc1ccc(CS(=O)(=O)c2nc3c(c(N(C)C)n2)CCCC3)cc1 | -93 | - | - | - | - | -
CCCOC(=O)c1ccc(-[n+]2c(-c3ccccc3)cc(-c3ccccc3)cc2-c2ccccc2)cc1 | -98 | 14µM | . | - | - | -
COc1ccc(/C=C/C(=O)c2c(O)n(CCC3=CCCCC3)c(=O)[nH]c2=O)cc1 | - | 35.5µM | - | - | - | -
Cc1ccc(C(=O)NCc2ccccn2)o1 | ? | - | - | - | . | -
CCOC(=O)c1cc(S(=O)(=O)NCc2ccc(C)cc2)[nH]n1 | - | - | . | - | . | -
Nc1nc(C2CC2)c(Sc2sc(N)nc2C2CC2)s1 | -72 | 25µM | - | - | - | -
C/C(=N\NC(=O)c1nnn(-c2nonc2N)c1CN1CCc2ccccc21)c1ccccc1O | -98 | - | - | - | - | -
COc1ccccc1C(NC(C)=O)c1cc(Cl)c2cccnc2c1O (stereo not given) | -95.9 | - | - | - | - | -
Cc1cc(C(=O)N/N=C/c2ccccn2)n[nH]1 | - | - | ? | . | - | -
CCCCCCn1c(-c2cccs2)n[nH]c1=S | -80.3 | - | - | - | - | 2.82µM
CC1(C)OC(c2ccccc2)=C/C(=C/C=Nc2ccccc2)O1 | - | - | - | - | - | -
COc1ccc(C(=O)Nc2ccc(Cl)c(S(=O)(=O)Nc3ccccc3OC)c2)cc1 | -93 | - | - | - | . | -
Cc1nc2ccc(NC(=O)c3nn(CC(C)C)c(=O)c4ccccc34)cc2s1 | -62 | - | - | - | - | -
O=C1NC(=O)N(c2ccccc2F)C(=O)/C1=C/c1ccc(Oc2ccc([N+](=O)[O-])cn2)cc1 | - | - | - | 20µM | - | ?
COc1ccc(NC(=O)CSc2nc3nc(C)cc(C)n3n2)cc1 | - | - | . | - | - | -
CCOc1ccc(-n2c(C)nc3cc(C(=O)NC4CCCC4)ccc32)cc1 | - | - | . | - | . | -
Cc1nc2sc(C(N)=O)c(N)c2c(-c2ccc(Br)cc2)c1C(=O)Nc1ccc(Cl)cc1 | -78 | ? | . | - | . | -
SMILES | HCMV antiviral | FMDV antiviral | Giardia FBPA inh | Sm TGR inh | RE007 growth inh | TbPYK inhibitor
COc1ccc2[nH]c(=O)c3c(c2c1)OC(C)(C)C=C3 | -96.4 | - | - | - | - | -
CC(C)(C)c1ccc(C(=O)N/N=C/c2ccccn2)cc1 | - | - | - | - | ? | -
Cn1c(SCC(=O)N/N=C/c2ccco2)nc2ccccc21 | - | - | - | - | - | -
CCOc1ccccc1CNC(=O)C1CCN(C(=O)N2CC(CC)Oc3ccc(C)cc32)CC1 (stereo not given) | - | 35.5µM | . | - | . | -
CCCCNC(=O)C(C)(C)n1cc(NC(=O)Cc2ccc(F)cc2)cn1 | - | . | . | . | . | .
Cc1cccc(N/C(N)=N/c2nc(C(F)(F)F)cc(=O)[nH]2)c1C | -104 | - | - | - | - | -
O=C(NCc1ccc(F)cc1)c1ccc(CS(=O)(=O)Cc2ccc(F)cc2)o1 | - | ? | - | - | - | -
N#CCc1c(C#N)c(N)nc(Nc2ccccc2)c1C#N | - | - | - | 20µM | - | -
COc1ccc(C(=O)NC(=S)Nc2ccc(S(=O)(=O)Nc3cc(OC)nc(OC)n3)cc2)cc1 | - | - | ? | 14.1µM | - | -
COC(=O)c1c(C(=O)OC)c(-c2ccc(OC)cc2)n2c1CS(=O)(=O)C2 | -74 | - | - | 50µM | - | -
CCS(=O)(=O)C1=NN2C(=N)/C(=C\c3ccc(OC(=O)c4ccco4)c(Br)c3)C(=O)N=C2S1 | . | . | - | 44.7µM | . | .
COc1ccc(CC(NC(C)=O)C(=O)NC2CCN(C(=O)C3CCCCC3)CC2)cc1OC (stereo not given) | -67.7 | - | . | - | - | -
Cc1cccc(Cn2c(C)c(C)c3cc(C(=O)NCc4ccco4)ccc32)c1 | - | - | . | - | . | -[15.4 µM]
COc1cc(OC)c(-c2cc(C(=O)NCc3ccc(F)cc3)c3c(-c4ccccc4)[nH]nc3n2)cc1OC | -93 | - | . | - | . | -
CCOC(=O)c1cnc(N2CCN(c3ccc(C)cc3C)CC2)c2ccccc12 | - | - | . | - | . | -
CN(C)c1ccc(-c2csc(C(C)(O)c3ccccc3)n2)cc1 (stereo not given) | ? | - | . | . | - | -
O=C(NCc1cccnc1)/C(=C/c1ccc(-c2ccc(Cl)cc2)o1)S(=O)(=O)c1ccccc1 | . | 3.5µM | - | 20µM | - | -
COC(=O)C1CCN(Cc2ccc3c(c2)CN(C(=O)c2ccnn2C)CCO3)CC1 | . | - | . | . | . | .
CN(C)Cc1csc(NC(=O)Nc2ccccc2C(C)(C)C)n1 | -76 | - | . | . | - | -
Nc1ccc(C(=O)N/N=C\C=C\c2cccc([N+](=O)[O-])c2)cc1 | - | - | - | - | - | -
Cc1cc(C)cc(NC(=O)CCc2nnc3n(CC(C)C)c(=O)c4ccccc4n23)c1 | - | - | . | - | . | -
CN(C)c1ccc(/C=C/C=C2/C(=O)NC(=O)N(c3ccccc3)C2=O)cc1 | -113 | 20µM | - | ? | - | ?
O=C(CSc1ccccc1)N1CCc2c([nH]c3ccccc23)C1c1ccc(F)cc1 (stereo not given) | - | - | . | - | . | -
CN(C(=O)C(C)(C)C)c1ccc(OCC(=O)N2CCc3ccccc3C2)cc1 | -82 | ? | . | - | - | -
CCOC(=O)C1=CN(CC)S(=O)(=O)NC1c1ccc2ccccc2c1 (stereo not given) | - | - | . | . | - | -
CCOC(=O)Cn1cc(/C=C/[N+](=O)[O-])c2ccccc21 | -74 | 28µM | - | . | - | -
O=C(NCc1cccnc1)/C(=C/c1ccc(-c2cccc(C(F)(F)F)c2)o1)NC(=O)c1ccccc1 | - | - | - | - | - | -
O=C(O)CCCCCNC(=O)/C(=C\c1ccco1)NC(=O)c1ccco1 | - | - | ? | 100µM | - | -
CCOC(=O)c1cc2c(=O)n3ccccc3nc2n(Cc2ccco2)c1=NC(=O)c1ccccc1Br | - | - | . | 1.58µM | . | -
Cc1cc(C)n(C(C[N+](=O)[O-])c2ccc(Cl)cc2)n1 (stereo not given) | -105 | ? | ? | - | ? | ?
